# Most compounds without a hit are left out; they make up all but 2.3% or so of the library.
# CHO-K1 Ca antag: counter-screen for M1 antagonists: effect in parental CHO-K1 cells. inhibition, % at 3 µM. ATP-induced calcium, Fluo-8 fluorescence. 360,000 compounds, 0.6% hits;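 active = inhibition above a per-plate cutoff, the plate's mean sample inhibition plus 3 SD, cut at about 24% in these data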
# M1 PAM parental: nonselective calcium activators in parental CHO-K1 cells, primary screen, counter-screen for M1 PAM project, cell-based, Fluo-8 calcium fluorescence, full deck, 1536-well. ATP EC20; 0% at ATP EC20, 100% at ATP max. activation, % at 3 µM. AID 602247, 2012. 360,000 compounds, 0.02% hits;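 active = activation above the run cutoff, the mean activation of all test compounds plus 3 SD, cut at about 40% in these data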;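 also: peak over basal fluorescence ratio in a 140 s read after ATP addition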
# CHO-K1 Ca ag: counter-screen for M1 agonists: effect in parental CHO-K1 cells; AID 602248, 2012; activation, % at 3 µM; Fluo-8 calcium fluorescence; scaled to maximal ATP response, vehicle zero; 360,000 compounds, 0.48% hits; in the data active = activation above about 15%;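 also: untransfected CHO-K1 host cells lacking M1 receptor as counterscreen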
# M1 PAM: human M1 muscarinic receptor positive allosteric modulators, primary screen, CHO-K1 cells, Fluo-8 calcium fluorescence, 1536-well; Muscarinic acetylcholine receptor M1 (Homo sapiens), P11229; 360,000 compounds, 0.088% hits; CHO-K1 hM1, ACh EC20; 0% = ACh EC20, 100% = maximal ACh; activation, % at 3 µM; in the data active = activation above about 19%, passing the limit was not always enough
# Target sequence (P11229 whole entry, looked up): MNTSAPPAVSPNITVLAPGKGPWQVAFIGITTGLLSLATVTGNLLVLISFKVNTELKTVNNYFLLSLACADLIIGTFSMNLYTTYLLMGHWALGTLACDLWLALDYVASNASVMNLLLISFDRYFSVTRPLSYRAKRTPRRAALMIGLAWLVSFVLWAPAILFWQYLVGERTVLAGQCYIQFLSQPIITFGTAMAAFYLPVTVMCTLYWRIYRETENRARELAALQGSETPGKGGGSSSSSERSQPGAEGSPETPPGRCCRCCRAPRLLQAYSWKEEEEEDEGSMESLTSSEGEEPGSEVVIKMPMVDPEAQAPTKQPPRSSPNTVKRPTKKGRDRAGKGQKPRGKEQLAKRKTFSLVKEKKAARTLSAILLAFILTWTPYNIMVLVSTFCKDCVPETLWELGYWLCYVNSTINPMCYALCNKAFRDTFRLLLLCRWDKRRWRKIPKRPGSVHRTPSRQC
# M1 ag: human M1 muscarinic receptor agonists, primary screen, Fluo-8 calcium fluorescence, CHO-K1 cells, HTS; Muscarinic acetylcholine receptor M1 (Homo sapiens), P11229; CHO-K1 hM1, agonist mode; 0% DMSO, 100% acetylcholine EC100; activation, % at 3 µM; 360,000 compounds, 0.33% hits; AID 588814, 2011;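 active = activation above the run's mean compound activation plus 3 SD, cut at about 16% in these data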;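 also: peak over basal fluorescence ratio within a 140 s kinetic read after compound addition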
# M1 antag: human M1 muscarinic receptor antagonists, primary screen, CHO-K1 cells, Fluo-8 calcium fluorescence, 1536-well; Muscarinic acetylcholine receptor M1 (Homo sapiens), P11229; inhibition, % at 3 µM; 360,000 compounds, 1.3% hits; CHO-K1 hM1, ACh EC80 antagonist;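 active = percent inhibition above its own plate's cutoff, namely the mean of that plate's compound wells plus 3 SD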;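 also: peak over basal fluorescence ratio during 140 s after agonist addition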
# Hits are given with their value; . = inactive.
SMILES,CHO-K1 Ca antag,M1 PAM parental,CHO-K1 Ca ag,M1 PAM,M1 ag,M1 antag
CCc1ccccc1NC(=O)C1CCN(S(C)(=O)=O)CC1,.,.,.,.,.,.
COc1ccc(C(=O)NC(C)CCc2ccccc2)cc1[N+](=O)[O-] (stereo not given),.,.,.,.,.,.
O=C(O)CC(SCC(=O)Nc1ccc(Cl)c(S(=O)(=O)N2CCOCC2)c1)C(=O)O (stereo not given),.,.,.,.,.,.
Cc1c(C(=O)NCc2ccc3c(c2)OCO3)oc2ccc(S(=O)(=O)N3CCCCC3)cc12,.,.,.,.,.,28
O=C(C1CCCCC1)N1CCC2CC1c1cc(-c3ccc4c(c3)OCO4)ccc12 (stereo not given),.,.,.,.,.,35
Cc1cc(/C=N/n2cnnc2)c(C)n1-c1ccc(Cl)cc1,.,.,.,.,.,.
C[C@@H](NC(=O)Cn1cnc2c(OCc3ccccc3)ncnc21)c1cccc2ccccc12,.,.,.,.,33,.
CC(C)(C)N(Cc1ccccc1)C(=O)c1ccc(Br)o1,.,.,.,.,.,.
COc1ccc(Cl)cc1NC(=O)NCC1CCN(Cc2cc(C)ccc2C)CC1,.,.,16,.,.,.
CC1CCC(C(C)C)C(OC(=O)CSc2nc(N)cc(=O)[nH]2)C1 (stereo not given),.,.,.,.,.,.
O=C(c1ccc(-c2ccccc2)cc1)C1CCCN(Cc2ccncc2)C1 (stereo not given),.,.,.,.,.,.
CCCCNC(=O)c1cn(C)c2ccc(S(=O)(=O)N3CC(C)CC(C)C3)cc2c1=O (stereo not given),.,.,.,.,.,.
Cc1cc(C(=O)NNC(=O)c2ccc(NC(=O)CC#N)cc2)c(C)o1,.,.,.,.,.,.
COc1ccccc1N=NNc1ccccc1OC,.,.,.,.,.,.
CC(C)(C)N(Cc1ccccc1)C(=O)c1ccc(Cl)cc1[N+](=O)[O-],.,.,.,.,.,38.9
CCN(C(=O)CSc1nnc(SC(C)C)s1)C1CCS(=O)(=O)C1 (stereo not given),.,.,.,.,.,.
Cn1c(CCN2CCN(c3ccccn3)CC2)nc2cc(NS(=O)(=O)c3ccc(Cl)cc3)ccc21,.,.,.,.,.,98
COc1ccc(NC(=O)COc2ccccc2C(N)=O)cc1S(=O)(=O)N1CCCCC1,.,.,.,.,.,.
O=C(CCCN1C(=O)/C(=C/c2cccs2)SC1=S)Nc1cccc(O)c1,.,.,.,.,.,25
COc1ccc(C(=O)C(C)[n+]2ccc(C)c3ccccc32)cc1[N+](=O)[O-] (stereo not given),.,.,.,.,.,43.4
CCOc1ccc(S(=O)(=O)N(C)CC(=O)NCc2ccccn2)cc1Cl,.,.,.,.,.,.
Cc1ccccc1/C=N/NC(=O)c1cccnc1,.,.,.,27.4,.,.
Cc1ccc(-c2csc(=Nc3cccnc3)n2CCCn2ccnc2)cc1C,.,.,.,.,.,41
O=C(NCc1ccco1)c1ccccc1NS(=O)(=O)c1ccc(Br)s1,24,.,.,.,.,.
N#Cc1ccc(-c2ccc(OCC(=O)Nc3cccnc3)cc2)cc1,.,.,18,.,.,.
SMILES,CHO-K1 Ca antag,M1 PAM parental,CHO-K1 Ca ag,M1 PAM,M1 ag,M1 antag
Nc1ccc2cc3[nH]c4cc(N)ccc4c3nc2c1,56.8,.,33.2,.,35.7,57.1
Cc1cc(C)c(NN=c2c(=O)c3ccccc3c2=O)c(C)c1,.,.,.,.,.,34.5
NC(=O)Cn1cc(/C=N/NC(=O)c2ccc(Cn3cc(Cl)cn3)o2)c(-c2ccccc2)n1,.,.,.,.,.,.
CN(C)CC(O)COC(c1ccccc1)c1ccccc1 (stereo not given),.,.,.,.,.,39.3
CCOC(=O)/C=C1\SCC(=O)N1CC(=O)NCCc1ccc(F)cc1,.,.,16.9,.,.,.
COc1ccc(CNC(=O)CN2CCN(C(c3ccccc3)c3ccccc3)CC2)cc1,.,.,.,.,.,34.4
Cc1ccc(S(=O)(=O)Nc2ccc3c(c2)nc(CCN2CCCCC2)n3C)cc1,.,.,.,.,.,.
C[C@H](CO)N1C[C@H](C)[C@@H](CN(C)Cc2ccccc2)Oc2c(NC(=O)c3ccncc3)cccc2C1=O,.,.,.,.,.,.
N=C1/C(=C/c2coc3ccccc3c2=O)C(=O)N=C2SC(c3ccco3)=NN12,33.6,.,62.8,.,85.1,51.9
COC(=O)C1CC(O)CN1C(=O)Nc1cccc(C(F)(F)F)c1 (stereo not given),29.1,.,.,.,.,.
Cc1ccccc1NC(=O)CCN1CCc2ccccc2C1,.,.,.,.,.,.
COc1ccc(CCN(C)C2CCCN(S(=O)(=O)c3ccccc3)C2)cc1OC (stereo not given),.,.,.,.,.,.
CCc1nc2ccc(C(=O)Nc3cccc(OCC(=O)N(C)C)c3)cn2c1N(C)Cc1cc2ccccc2s1,.,.,.,.,.,49.5
O=C1S/C(=C/c2ccccc2F)C(=O)N1CCN=C1NS(=O)(=O)c2ccccc21,.,.,.,.,.,.
COc1ccccc1NS(=O)(=O)c1cccc(-n2c(O)c(C=Nc3ccccc3C(=O)O)c3ccccc3c2=O)c1,.,.,.,.,.,69.8
CCOCCCNc1nc2c(c(=O)[nH]c(=O)n2C)n1CCCc1ccccc1,26,.,.,.,.,.
COc1ccc(CN2CCN(C(=O)CCC(=O)Nc3nnc(C4CCCCC4)s3)CC2)cc1F,.,.,.,.,.,34.3
COc1ccc(C2NC(=O)C(C#N)=C(S)N2c2ccc(C)cc2)cc1OC (stereo not given),.,.,.,.,.,.
CCCN1CCN(S(=O)(=O)c2c(C)[nH]c(C)c2C(=O)N2CCCCC2)CC1,.,.,.,.,.,.
O=C(COC(=O)Cc1ccc(S(=O)(=O)N2CCOCC2)s1)Nc1ccccc1Cl,.,.,.,.,.,.
CC(C)NC(=O)CN1CCN(Cc2nc(C(c3ccccc3)c3ccccc3)no2)CC1,.,.,.,.,.,52
O=C(Nc1ccc(Br)cc1)c1ccc(F)c(S(=O)(=O)NCc2cccs2)c1,28,.,.,.,.,34
CCOC(=O)C1=C(SCC)c2cc3c(n2C1=O)CCCC3,.,.,.,.,.,.
N#CC1=C(N)SC(N)=C(C#N)C1Cc1ccccc1,.,.,.,.,.,.

# Screens from PubChem BioAssay.
